The text below walks through data of the antibiotic and cytotoxicity screens of Wong et al. (2023).

Screen size: about 39,000 compounds; about 3,300 (8.5%) were called active. The entries come from a sample that favours actives as a whole.

This assay concerns HepG2. Put plainly: cytotoxicity call (relative viability < 0.9). Conditions: 10 µM.
As for `O=C1N[C@@H](Cc2ccccc2)C(=O)N2[C@@H]1C[C@@H](C(=O)NCc1ccc(F)cc1)[C@H]2c1cccc(OCCO)c1`, the cytotoxicity call was “inactive”.
The same measure for `Cc1ccc(S(=O)(=O)Nc2ccc3c(c2)CC(=O)N([C@@H](C)CO)C[C@H](C)[C@H](CN(C)Cc2ccc(-c4ccccc4)cc2)O3)cc1`: “inactive”; for `Cc1ccc(S(=O)(=O)N(C)C[C@H]2Oc3ccc(N(C)C)cc3CC(=O)N([C@@H](C)CO)C[C@@H]2C)cc1`: “inactive”; for `C[C@@H]1CCCCO[C@H](CN(C)C(=O)Nc2ccc(F)cc2)[C@@H](C)CN([C@H](C)CO)C(=O)c2cc(NS(=O)(=O)c3ccc(Cl)cc3)ccc2O1`: “inactive”.
Take `CC(C)NC(=O)Nc1ccc2c(c1)C(=O)N([C@@H](C)CO)C[C@H](C)[C@@H](CN(C)C(=O)Nc1ccccc1)OCCCC[C@@H](C)O2`: the cytotoxicity call was “inactive”.
The same measure for `COc1ccc2c(c1)OCc1c-2oc2cc(OC)ccc12`: “inactive”.
The same measure for `COc1ccc(NC(=O)N(C)C[C@H]2Oc3ccc(NC(=O)Cn4cnnn4)cc3CC(=O)N([C@H](C)CO)C[C@H]2C)cc1`: “inactive”.
The same measure for `CC(C)NC(=O)N(C)C[C@H]1Oc2ccc(NC(=O)CCN3CCOCC3)cc2CC(=O)N([C@@H](C)CO)C[C@H]1C`: “inactive”; for `C[C@H]1CN([C@@H](C)CO)C(=O)c2cccc(NS(=O)(=O)c3cn(C)cn3)c2O[C@@H]1CN(C)S(=O)(=O)c1ccc(Cl)cc1`: “inactive”; for `CCN1CCCC(OC(=O)C(c2ccccc2)c2ccccc2)C1.Cl` (stereo not given): “inactive”.
For the compound `C[C@@H]1CN([C@@H](C)CO)C(=O)c2cc(NC(=O)Nc3ccc(C(F)(F)F)cc3)ccc2O[C@@H]1CN(C)S(=O)(=O)c1ccc(Cl)cc1`, the cytotoxicity call is “active”.
With `C[C@@H]1CCCCO[C@@H](CN(C)C(=O)c2ccncc2)[C@H](C)CN([C@H](C)CO)C(=O)c2cc(NS(=O)(=O)c3ccc(Cl)cc3)ccc2O1`, the cytotoxicity call is “inactive”.
The same measure for `COc1ccc2cc1Oc1ccc(cc1)CC1c3c(cc4c(c3Oc3cc5c(cc3OC)CCN(C)C5C2)OCO4)CCN1C` (stereo not given): “active”.
The same measure for `C[C@@H]1CN([C@@H](C)CO)C(=O)Cc2cc(NC(=O)Nc3ccc4c(c3)OCO4)ccc2O[C@H]1CN(C)Cc1ccc(-c2ccccc2)cc1`: “active”.
The same measure for `C[C@@H]1CN([C@@H](C)CO)C(=O)c2cccc(NC(=O)c3nc4ccccc4s3)c2O[C@H]1CN(C)C(=O)Nc1ccc(F)cc1`: “inactive”.
As to `CCCCOc1cc(C(=O)NCCN(CC)CC)c2ccccc2n1.Cl`, the cytotoxicity call was “inactive”.
Under `O=C/C=C/c1ccccc1Cl` stands “inactive”; under `O=C1O[C@H](c2ccccc2)[C@H](c2ccccc2)N2[C@H]1[C@@H](C(=O)N1CCCCCCC1)[C@]1(C(=O)Nc3ccc(C#CCCO)cc31)[C@H]2c1ccc(OCCO)cc1`, “inactive”.
Under `CO[C@H](CN(C)S(=O)(=O)c1cccc(Cl)c1)[C@@H](C)CN([C@@H](C)CO)S(=O)(=O)c1ccc(Cl)cc1` stands “inactive”; under `C[C@@H]1CN([C@H](C)CO)C(=O)Cc2cc(NC(=O)Nc3cccc4ccccc34)ccc2O[C@H]1CN(C)S(=O)(=O)c1ccc(F)cc1`, “inactive”; under `O=C1CC[C@@H](C(=O)O)N1`, “inactive”.
Under `Cc1noc(C)c1S(=O)(=O)N(C)C[C@H]1Oc2ccc(NS(C)(=O)=O)cc2C(=O)N([C@@H](C)CO)C[C@H]1C` stands “inactive”; under `COc1cccc(S(=O)(=O)Nc2ccc3c(c2)[C@H]2C[C@H](CC(=O)NCc4ccccc4F)O[C@@H](CO)[C@H]2O3)c1`, “inactive”.
On to `CCCN(C)C[C@@H]1OCCCC[C@H](C)Oc2ccc(NC(=O)Nc3ccc(C(F)(F)F)cc3)cc2C(=O)N([C@H](C)CO)C[C@@H]1C`, for which the cytotoxicity call was “active”.
Under `CC(C)NC(=O)Nc1ccc2c(c1)C(=O)N([C@@H](C)CO)C[C@@H](C)[C@H](CN(C)S(=O)(=O)c1ccccc1)O2` stands “inactive”; under `NC(=O)c1cccc(Br)n1`, “inactive”; under `C[C@@H]1CN([C@H](C)CO)C(=O)Cc2cc(NC(=O)NC3CCCCC3)ccc2O[C@@H]1CN(C)C(=O)Nc1ccc(C(F)(F)F)cc1`, “inactive”.
The same measure for `COc1ccc(CN(C)C[C@@H]2OCCCC[C@@H](C)Oc3ccc(NC(=O)Nc4cccc5ccccc45)cc3C(=O)N([C@@H](C)CO)C[C@H]2C)cc1`: “active”; for `C[C@@H]1CN([C@H](C)CO)C(=O)c2cc(C#Cc3cccnc3)cnc2O[C@H]1CN(C)S(=O)(=O)c1ccccc1F`: “inactive”.
Under `C[C@@H]1CCCCO[C@H](CN(C)Cc2ccc(C(F)(F)F)cc2)[C@H](C)CN([C@@H](C)CO)C(=O)c2cc(NS(=O)(=O)c3ccc(F)cc3)ccc2O1` stands “inactive”.
Regarding `C[C@@H](O)CC1=C[C@H]([C@@H](C)O)OC1=O`, the cytotoxicity call is “inactive”.
The same measure for `COCC(=O)N1C[C@H](C)[C@H](OC)CN(C)C(=O)c2cc(NC(=O)Nc3ccccc3)ccc2OC[C@H]1C`: “inactive”.
Under `C[C@@H]1CN([C@@H](C)CO)C(=O)c2cc(NC(=O)CCCN(C)C)ccc2O[C@H]1CN(C)Cc1ccc(Oc2ccccc2)cc1` stands “inactive”; under `C[C@@H]1CN([C@@H](C)CO)C(=O)c2cc(C#Cc3cccnc3)cnc2O[C@@H]1CN(C)S(=O)(=O)c1ccccc1F`, “inactive”.
Under `Cc1ccc(C(=O)CCNc2ccc3c(c2)oc2ccccc23)o1` stands “inactive”; under `C[C@@H]1CN([C@@H](C)CO)C(=O)c2cc(NC(=O)c3ccccc3)ccc2O[C@@H](C)CCCCO[C@H]1CN(C)C(=O)Nc1cccc2ccccc12`, “active”.
With `OCCNC(=S)Nc1ccccc1`, the cytotoxicity call was “inactive”.
With `C[C@@H]1CN([C@H](C)CO)C(=O)c2cc(NC(=O)Nc3ccc(C(F)(F)F)cc3)ccc2O[C@@H]1CN(C)Cc1ccncc1`, the cytotoxicity call was “inactive”.
Under `Cc1ccc(S(=O)(=O)N(C)C[C@H]2Oc3ccc(NS(=O)(=O)c4cn(C)cn4)cc3CC(=O)N([C@@H](C)CO)C[C@H]2C)cc1` stands “inactive”.
For the compound `COc1ccc(NC(=O)N(C)C[C@H]2OCCCC[C@H](C)Oc3ccc(NS(=O)(=O)c4ccc(F)cc4)cc3C(=O)N([C@H](C)CO)C[C@@H]2C)cc1`, the cytotoxicity call was “inactive”.
Under `Cc1cccc(CN(C)C[C@@H]2Oc3ncc(-c4cc5ccccc5o4)cc3C(=O)N([C@H](C)CO)C[C@@H]2C)c1` stands “active”; under `COc1ccc(NC(=O)Nc2ccc3c(c2)C(=O)N([C@H](C)CO)C[C@@H](C)[C@@H](CN(C)CC2CCCCC2)OCCCC[C@@H](C)O3)cc1`, “active”; under `C[C@@H]1CN([C@@H](C)CO)C(=O)CCCn2cc(nn2)CO[C@@H]1CN(C)C(=O)Nc1cccc2ccccc12`, “inactive”.
Under `N#CCNC(=O)Cc1ccccc1` stands “inactive”.
As for `CO[C@@H]1CN(C)C(=O)c2ccc(NC(=O)Nc3ccccc3F)cc2OC[C@H](C)N(Cc2ccccc2C(=O)O)C[C@H]1C`, the cytotoxicity call was “inactive”.
Under `O=C1c2ccccc2[C@](Cc2ccccc2I)(C(=O)NCc2ccccc2)[C@H](c2ccc(CO)cc2)N1C1CCCCC1` stands “inactive”; under `C[C@H](CO)N1C[C@H](C)[C@@H](CN(C)C(=O)NC2CCCCC2)OCc2ccccc2-c2c(n(C)c3ccccc23)C1=O`, “inactive”; under `CC(CCC(=O)O)C1CCC2C3C(O)CC4CC(O)CCC4(C)C3CCC12C` (stereo not given), “inactive”.
`CC(C)N1C[C@@H](CN(C)Cc2ccc(Oc3ccccc3)cc2)Oc2c(NC(=O)c3ccncc3)cccc2C1=O`: the cytotoxicity call is “active”.
As for `C[C@@H]1CN([C@H](C)CO)C(=O)c2cc(NC(=O)C3CC3)ccc2O[C@@H]1CN(C)S(=O)(=O)c1ccc(Cl)cc1`, the cytotoxicity call was “inactive”.
On to `Cc1ccc(S(=O)(=O)Nc2ccc3c(c2)C(=O)N([C@H](C)CO)C[C@@H](C)[C@H](CN(C)C(=O)Nc2ccc(C(F)(F)F)cc2)OCCCC[C@@H](C)O3)cc1`, for which the cytotoxicity call was “inactive”.
Under `COc1ccc(NC(=O)Nc2ccc3c(c2)C(=O)N([C@H](C)CO)C[C@@H](C)[C@H](CN(C)S(=O)(=O)c2ccc(OC)cc2)OCCCC[C@H](C)O3)cc1` stands “inactive”; under `C[C@H](CO)N1C[C@H](C)[C@@H](CN(C)CC2CCCCC2)Oc2ccc(NC(=O)Nc3ccc(F)cc3)cc2CC1=O`, “inactive”; under `C[C@@H]1CN([C@@H](C)CO)C(=O)Cc2cc(NC(=O)Nc3ccc4c(c3)OCO4)ccc2O[C@H]1CN(C)Cc1ccc(Cl)c(Cl)c1`, “active”.
With `C[C@@H]1CN([C@H](C)CO)C(=O)Cc2cc(NC(=O)Nc3ccc(C(F)(F)F)cc3)ccc2O[C@H]1CN(C)C(=O)Nc1ccc(F)cc1`, the cytotoxicity call is “inactive”.
For the compound `COc1ccc(S(=O)(=O)Nc2ccc3c(c2)C(=O)N([C@@H](C)CO)C[C@@H](C)[C@H](CN(C)S(=O)(=O)c2ccc(Cl)cc2)OCCCC[C@H](C)O3)cc1`, the cytotoxicity call was “inactive”.
The same measure for `C[C@H]1CCCCO[C@H](CN(C)C(=O)Nc2ccc(C(F)(F)F)cc2)[C@@H](C)CN([C@@H](C)CO)C(=O)c2cc(NS(=O)(=O)c3ccc(F)cc3)ccc2O1`: “active”; for `C[C@@H]1CCCCO[C@H](CN(C)S(=O)(=O)c2ccccc2)[C@@H](C)CN([C@@H](C)CO)C(=O)c2cc(NC(=O)Nc3ccc4c(c3)OCO4)ccc2O1`: “inactive”; for `CCCNC(=O)C[C@H]1CC[C@@H]2[C@H](COc3ccc(NS(=O)(=O)c4ccccc4C)cc3C(=O)N2C)O1`: “inactive”.
The same measure for `COc1ccc(CN(C)C[C@H]2OCCCC[C@H](C)Oc3ccc(NC(=O)Nc4cccc5ccccc45)cc3C(=O)N([C@H](C)CO)C[C@H]2C)cc1`: “inactive”; for `C[C@@H]1CCCCO[C@H](CN(C)Cc2ccc3c(c2)OCO3)[C@@H](C)CN([C@H](C)CO)C(=O)c2cc(NC(=O)Nc3ccc(F)cc3)ccc2O1`: “active”.
